Results from PubChem BioAssay AID2561 (National Center for Advancing Translational Sciences (NCATS), 2010).
“And” between values parts separate entries of the source, which are not always exact repeats. Equal entries are not always repeated. Records with an inconclusive call do not appear. Unmarked numbers belong to inactive results. The source made the active and inactive calls. The call rests on the fitted dose curve; in most records, active means well fitted inhibition curve with a large enough effect; inconclusive means small, poorly fitted or top-dose-only effect, or effect the other way; inactive means flat fitted curve, though single readings scatter.

Target: Pyruvate kinase (Leishmania mexicana) (UniProt Q27686)
Sequence (Q27686 whole entry, looked up): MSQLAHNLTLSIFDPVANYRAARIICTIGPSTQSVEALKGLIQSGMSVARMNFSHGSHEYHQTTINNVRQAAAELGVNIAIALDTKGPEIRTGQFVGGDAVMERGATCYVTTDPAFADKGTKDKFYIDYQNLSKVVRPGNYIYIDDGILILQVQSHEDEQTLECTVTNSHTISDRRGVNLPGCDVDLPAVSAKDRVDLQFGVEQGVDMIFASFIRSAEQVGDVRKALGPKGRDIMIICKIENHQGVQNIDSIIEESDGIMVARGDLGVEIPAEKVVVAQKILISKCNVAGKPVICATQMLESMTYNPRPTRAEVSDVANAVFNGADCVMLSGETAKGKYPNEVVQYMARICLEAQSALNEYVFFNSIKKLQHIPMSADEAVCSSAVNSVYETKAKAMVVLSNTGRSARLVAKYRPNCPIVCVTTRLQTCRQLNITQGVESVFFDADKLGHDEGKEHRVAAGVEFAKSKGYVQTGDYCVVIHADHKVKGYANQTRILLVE
Assay: Confirmation Assay for Inhibitors of Leishmania Mexicana Pyruvate Kinase (LmPK): for Probe SAR;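 on activity change, negative = inhibition: plate controls were uninhibited enzyme for no effect and no enzyme wells for full effect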
Settings: purified LmPK, ATP generation, Kinase-Glo luminescence; series mostly up to 57.5 µM; activity change, negative = inhibition: at the top concentration
Excerpt: NIH Chemical Genomics Center [NCGC] Malcolm Walkinshaw, Hugh Morgan, Linda Gilmore University of Edinburgh, UK MLPCN Grant: 1 R03 MH085697-01 NCGC Assay Overview: Pyruvate kinase (L. Mexicana) (LmPK) enzyme was supplied as a highly purified (>95% pure) sulphate-free preparation from University of Edinburgh, UK and assayed for its ability to generate ATP from ADP using phosphoenolpyruvate (PEP) as a substrate. ATP generation was detected in a coupled reaction by luciferase-mediated luminescence, an ATP-dependent process. Pyruvate kinase substrates, PEP and ADP, were present in the assay at Km and approximately 10-fold below Km respectively. The enzyme was assayed at an intermediate level of activity to screen for both inhibitors and activators.
NCGC Assay Protocol Summary: Three uL of enzyme mix (kept on ice) in assay buffer (50 mM Imidazole pH7.2, 50 mM KCl, 7 mM MgCl2, 0.01% Tween 20, 0.05% BSA) containing PEP (0.5 mM final concentration) and LmPK (0.1 nM final concentration) was dispensed into white solid bottom 1,536 well microtiter plates. 23 nL of compound were delivered by a pin tool and 1 uL of ADP mix in assay buffer (r.t; 0.1 mM final ADP concentration) was added. Plates were incubated at room temperature for 1 hour. Two uL of detection mix (Kinase-Glo, Promega; at 4 degree Celsius protected from light) was added and luminescence read by a ViewLux (Perkin Elmer) at 1 second exposure/plate. Data were normalized to the uninhibited and AC100 inhibition (no enzyme). To monitor activation, the first column contained a five-fold concentration of LmPK (0.5 nM).
Potency means the concentration at half of the fitted maximal effect.

| SMILES | activity change, negative = inhibition | Potency |
| --- | --- | --- |
| Cc1cc(C)c2[nH]c(C3C(=O)c4ccccc4C3=O)cc(=O)c2c1 | -9.19% |  |
| Cc1ccc(NS(=O)(=O)c2cc3c(cc2-c2ccco2)NC(=O)CO3)cc1C | 9.07% |  |
| COc1ccc(N2C(=O)c3ccccc3S2(=O)=O)cc1 | 6.47% |  |
| Cn1c2cc(S(C)=O)sc2c2cnn(Cc3cccc(N)c3)c(=O)c21 (stereo not given) | 4.83% |  |
| O=S(=O)(Nc1ccc(O)c(NS(=O)(=O)c2ccccc2)c1)c1ccccc1 | 14.9% |  |
| Cc1ccc(NS(=O)(=O)c2cc3c(cc2Cl)CCC(=O)N3)cc1C | 2.41% |  |
| Cc1cc(C)n2c(Nc3ccccc3)c(-c3ccc(C)o3)nc2n1 | 1.14% |  |
| O=S1(=O)N=C(Oc2ccccc2-c2ccccc2)c2ccccc21 |  | 3.66 µM (active) |
| O=S1(=O)N=C(Oc2cccc(-c3ccccc3)c2)c2ccccc21 |  | 3.26 µM (active) |
| O=C1NS(=O)(=O)c2ccccc21 |  | inactive |
| N#Cc1cccnc1SC1=NS(=O)(=O)c2ccccc21 |  | 16.3 µM (active) |
| O=S1(=O)N=C(Sc2ccc3c(c2)OCCO3)c2ccccc21 |  | 3.66 µM (active) |
| Nc1ccc2c(c1)S(=O)(=O)NC2=O | -1.4% |  |
| COc1cccc(OC2=NS(=O)(=O)c3ccccc32)c1 | 7.22% |  |
| Cc1ccc(Nc2c(-c3ccsc3)nc3c(C)cccn23)cc1 | -12% |  |
| O=C1c2ccccc2C(=O)N1c1ccccn1 | 23.6% |  |
| O=C1c2ccccc2C(=O)N1c1ncccc1O | 5.08% |  |
| O=C1c2ccccc2C(=O)N1c1cccnc1 | 15.6% |  |
| CC(=O)Nc1ccccc1OC1=N[S+](=O)([O-])c2ccccc21 | -3% |  |
| COc1cc(N2C(=O)c3ccccc3C2=O)c2ncccc2c1 | 14% |  |

| SMILES | activity change, negative = inhibition | Potency |
| --- | --- | --- |
| Cc1ccc(C)c(OC2=NS(=O)(=O)c3ccccc32)c1 |  | 2.59 µM (active) |
| Cc1ccc(NS(=O)(=O)c2cc3c(cc2N(C)C)NC(=O)CC3)cc1C | 5.95% |  |
| O=C1c2ccccc2C(=O)N1Cc1cccnc1 | -2.71% |  |
| Cc1cccc(OC2=NS(=O)(=O)c3ccccc32)c1 |  | 7.02 µM (active) |
| O=C(O)c1ccccc1SC1=NS(=O)(=O)c2ccccc21 |  | 4.61 µM (active) and 8.91 µM (active) |
| Cc1ccc(NS(=O)(=O)c2cc3c(cc2Cl)NC(=O)CO3)cc1C | 10.2% |  |
| Cc1ccc(NS(=O)(=O)c2ccc3c(c2)CC(=O)N3C)cc1C | -0.237% |  |
| CCNc1cccc(S(=O)(=O)N2CCN(S(=O)(=O)c3ccc4c(c3)OCCO4)CC2)c1 | 3.57% |  |
| Cc1ccc2nc(-c3ccc(C)o3)c(NC3CCCC3)n2c1 | 2.25% |  |
| Cc1ccc(NS(=O)(=O)c2cc3c(cc2F)NC(=O)CC3)cc1C | -3.34% |  |
| O=C1c2ccccc2C(=O)N1c1cc(=O)c2ccccc2[nH]1 |  | 3.26 µM (active) |
| O=C1c2ccccc2C(=O)N1Cc1ccccn1 | -7.55% |  |
| CC(=O)Nc1cccc(S(=O)(=O)Nc2ccc(C)c(C)c2)c1 | 1.41% |  |
| CCCCN1C(=O)c2ccccc2C1=O | -2.93% |  |
| O=C1CCc2cc(S(=O)(=O)Nc3ccc(F)cc3)ccc2N1 | 5.68% |  |
| O=C1c2ccccc2C(=O)N1Cc1ccccc1 | 7.51% |  |
| COc1cccc(NS(=O)(=O)c2ccc3c(c2)CCC(=O)N3)c1 | -2.76% |  |
| O=C1c2ccccc2C(=O)N1c1cnc2ccccc2c1 | 9.24% |  |
| COc1ccc(-c2nc3cccc(C)n3c2Nc2ccc(C)cc2)cc1 | 1.54% |  |
| Cc1ccccc1Nc1c(-c2ccc(Cl)s2)nc2ccccn12 | 11.9% |  |
